# Experimental data from PubChem BioAssay (EPA / NIEHS).
# Records with an inconclusive call do not appear. Active and inactive are the calls of the source. Rule for the calls: active = hit-call score of the fitted dose curve at least 0.9, where 1 is the maximum; inconclusive = response in the unintended direction; inactive = score below 0.9.
# Test: Tanguay_ZF_120hpf_TR_legacy: (Legacy) Oregon State University Tanguay Lab 120 Hour Post-fertilization zebrafish Assay for Touch Response (AID 2283667)
# Protocol: Tanguay_ZF_120hpf_legacy is a whole embryo, multiplexed endpoint assay using zebrafish larvae exposed for 120 hours post fertilization on a 96-well plate.Tanguay_ZF_120hpf_TR_legacy is one of one assay component(s) measured or calculated from the Tanguay_ZF_120hpf_legacy assay. It is designed to make measurements of zebrafish development as detected with brightfield microscopy of developing zebrafish embryos.Data from the assay component Tanguay_ZF_120hpf_TR_legacy was analyzed into 1 assay endpoints. This assay endpoint, Tanguay_ZF_120hpf_TR_legacy, was analyzed in the positive analysis fitting direction relative to DMSO as the negative control and baseline of activity. Using a type of morphology reporter, gain-of-signal activity can be used to understand changes in developmentals as they relate to the whole embryo. To generalize the intended target to other relatable targets, this assay endpoint is annotated to the zebrafish development intended target family, where the subfamily is embryonic functional response.
# Zebrafish husbandry: Tropical 5D wild-type adult zebrafish were housed in at an approximate density of 1000 per 100 gallon tank at the Sinnhuber Aquatic Research Laboratory, Oregon State University, Corvallis, OR. Each tank was kept at standard laboratory conditions of 28C on a 14-h light/10-h dark photoperiod in fish water consisting of reverse osmosis water supplemented with a commercially available salt (Instant Ocean). Spawning funnels were placed into the tanks the night prior, and embryos were collected and staged. […] Ten microliters of each row of dilution plate 2 was added to 2 exposure plates. The final DMSO concentration used was 0.64% (vol/vol). Thirty-two embryos were also exposed to 5uM trimethyltin chloride (positive control). Plates were sealed to prevent evaporation and foil covered to reduce light exposure and kept in a 28C incubator. Embryos were statically exposed until 120 hpf. At 24 hpf, embryos were assessed for photomotor response using a custom photomotor response analysis tool (PRAT) and for developmental toxicity endpoints (MO24: mortality at 24 hpf, DP: developmental progression, SM: spontaneous movement, and NC: notochord distortion). At 120 hpf, locomotor activity was measured using Viewpoint Zebralab and assessed for 18 endpoints. Zebrafish acquisition and analysis program (ZAAP), a custom program designed to inventory, acquire, and manage zebrafish data, was used to collect developmental endpoints as either present or absent (i.e., binary responses were recorded). If mortality occurred for an embryo (at either 24 or 120 hpf), the non-mortality endpoints were not measured.
SMILES,outcome,AC50
CCCCCCCCCCCCOS(=O)(=O)O,inactive,
O=C(CCCN1CCC(O)(c2ccc(Cl)cc2)CC1)c1ccc(F)cc1,inactive,
OCC(CO)(CBr)CBr,inactive,
CC(=O)Nc1ccc(O)cc1,inactive,
CN(C)CCOC(c1ccccc1)c1ccccc1,,32.7 µM (active)
CCCCC(CC)C(=O)O (stereo not given),inactive,
N=C(N)c1ccc(OCCCCCOc2ccc(C(=N)N)cc2)cc1,inactive,
O=C1NS(=O)(=O)c2ccccc21,inactive,
CCCCc1oc2ccccc2c1C(=O)c1cc(I)c(OCCN(CC)CC)c(I)c1,inactive,
CS(=O)(=O)c1ccc([C@@H](CC2CCCC2)C(=O)Nc2cnccn2)cc1Cl,inactive,
CCCCC=O,inactive,
Cc1[nH]nc2c1N=C(c1ccccc1Cl)c1cc([N+](=O)[O-])ccc1N2,inactive,
CCC(C)c1ccccc1O (stereo not given),inactive,
CN(Cc1cnc2nc(N)nc(N)c2n1)c1ccc(C(=O)N[C@@H](CCC(=O)O)C(=O)O)cc1,inactive,
O=C(c1ccccc1)c1ccccc1,inactive,
